Data taken from PubChem BioAssay (NCATS).
Active and inactive are the calls of the source. Where a call stands in place of a potency, no number is given. The call rests on the fitted dose curve; in most records, active means well fitted inhibition curve with a large enough effect; inconclusive means small, poorly fitted or top-dose-only effect; inactive means flat fitted curve, though single readings scatter.

What follows are compounds tested against Flap endonuclease 1 (Homo sapiens) (UniProt P39748) (assay: qHTS Validation Assay for the Inhibitors of Human Flap endonuclease 1 (FEN1) (AID 488816)). Conditions: FEN1 nuclease activity, fluorogenic DNA substrate; series mostly up to 57.1 µM.
Flap endonuclease 1 (Homo sapiens), sequence (P39748 whole entry, looked up): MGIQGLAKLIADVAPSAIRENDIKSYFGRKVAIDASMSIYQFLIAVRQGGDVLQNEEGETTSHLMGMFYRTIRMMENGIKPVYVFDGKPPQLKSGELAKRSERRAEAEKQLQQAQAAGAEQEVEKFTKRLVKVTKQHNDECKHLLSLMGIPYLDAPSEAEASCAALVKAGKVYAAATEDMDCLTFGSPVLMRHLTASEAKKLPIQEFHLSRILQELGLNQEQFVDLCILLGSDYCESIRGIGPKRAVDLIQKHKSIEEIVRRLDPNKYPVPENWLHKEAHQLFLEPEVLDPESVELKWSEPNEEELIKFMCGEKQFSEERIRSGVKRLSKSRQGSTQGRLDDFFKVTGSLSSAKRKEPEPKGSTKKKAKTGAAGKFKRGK
How it was run: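 FEN1, dispensed as a 10 nM reagent, was preincubated with pin-transferred compounds for 15 min at room temperature before substrate was added (50 nM final). Plates were read at 0 and 15 min, and a four-parameter Hill equation was fitted to the concentration-response data.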
For `CC(C)[N+](C)(CCOC(=O)C1c2ccccc2Oc2ccccc21)C(C)C`, the Potency was “inactive”. With `CC1=NS(=O)(=O)c2cc(Cl)ccc2N1` the Potency was “inactive”. `NC1=NCC2c3ccccc3Cc3ccccc3N12` (stereo not given) was tested, and the Potency was “inactive”. For `O=C(O)CN(CCOCCOCCN(CC(=O)O)CC(=O)O)CC(=O)O`, the Potency was “inactive”. `CCO/C([O-])=N/c1c[n+](N2CCOCC2)no1` was tested, and the Potency was “inactive”. In the case of `CNCCC(Oc1ccccc1OC)c1ccccc1` (stereo not given), the Potency is reported as “inactive”. For `C[N+](C)(C)CCOC(=O)CCC(=O)OCC[N+](C)(C)C`, the Potency was “inactive”. With `CCN(CC)CCCN(c1ccccc1)C1Cc2ccccc2C1` the Potency was “inactive”. `CCCN(CCC)CCc1cccc2c1CC(=O)N2` was tested, and the Potency was “inactive”. For `C[C@@H](O)[C@H]1C(=O)N2C(C(=O)O)=C(SCCN=CN)C[C@H]12`, the Potency was “inactive”. With `CCN1CCC[C@H]1CNC(=O)c1c(O)c(Cl)cc(Cl)c1OC` the Potency was “inactive”. In the case of `CC(C)COCC(CN(Cc1ccccc1)c1ccccc1)N1CCCC1` (stereo not given), the Potency is reported as “inactive”. `CC(C)(Oc1ccc(CCNC(=O)c2ccc(Cl)cc2)cc1)C(=O)O` was tested, and the Potency was “inactive”. With `CN1C(=O)CC[C@H]1c1cccnc1` the Potency was “inactive”. In the case of `Cc1nc2ccccn2c(=O)c1CCN1CCC(C(=O)c2ccc(F)cc2)CC1`, the Potency is reported as “inactive”. In the case of `NC(=O)c1cn(Cc2c(F)cccc2F)nn1`, the Potency is reported as “inactive”. With `CCCCCCCC/C=C\CCCCCCCC(=O)NCc1ccc(O)c(OC)c1` the Potency was “inactive”. `CN(C(=O)CCCOc1ccc2[nH]c(=O)ccc2c1)C1CCCCC1` was tested, and the Potency was “inactive”. With `CSc1ccc(C(=O)c2[nH]c(=O)[nH]c2C)cc1` the Potency was “inactive”. With `C[C@]12CC[C@@H]3c4ccc(O)cc4C[C@@H](CCCCCCCCCS(=O)CCCC(F)(F)C(F)(F)F)[C@H]3[C@@H]1CC[C@@H]2O` (stereo not given in full) the Potency was “inactive”. `CC(=O)[C@@]1(O)CC[C@H]2[C@@H]3CCC4=CC(=O)CC[C@]4(C)[C@H]3CC[C@@]21C` was tested, and the Potency was “inactive”. For `CCCCCN(CCCCC)C(=O)C(CCC(=O)O)NC(=O)c1ccc(Cl)c(Cl)c1` (stereo not given), the Potency was “inactive”. For `O=C(CCNNC(=O)c1ccncc1)NCc1ccccc1`, the Potency was “inactive”. In the case of `COCCc1ccc(OCC(O)CNC(C)C)cc1` (stereo not given), the Potency is reported as “inactive”. For `c1ccc2c(c1)CCCC2C1=NCCN1` (stereo not given), the Potency was “inactive”. With `Cc1cccc(C)c1NC(=O)C(C)N` (stereo not given) the Potency was “inactive”. In the case of `OC(CCN1CCCCC1)(c1ccccc1)C1CCCCC1` (stereo not given), the Potency is reported as “inactive”. `CCn1ccnc1CC1COc2ccccc2O1` (stereo not given) was tested, and the Potency was “inactive”. In the case of `CCCN(CCC)C(=O)C(CCC(=O)O)NC(=O)c1ccccc1` (stereo not given), the Potency is reported as “inactive”. In the case of `Cc1ccc(S(=O)(=O)NC(=O)NN2CCCCCC2)cc1`, the Potency is reported as “inactive”. For `CCCOc1ccccc1-c1nc2n[nH]nc2c(=O)[nH]1`, the Potency was “inactive”. In the case of `NC(=O)c1ncn([C@@H]2O[C@H](CO)[C@@H](O)[C@H]2O)c1O`, the Potency is reported as “inactive”. In the case of `CCc1cccc(N(C)C(N)=Nc2cccc3ccccc23)c1`, the Potency is reported as “inactive”. In the case of `C[n+]1cc2c3c(ccc2c2ccc4cc5c(cc4c21)OCO5)OCO3`, the Potency is reported as “inactive”. With `Cc1nc2sccn2c(=O)c1CCN1CCC(=C(c2ccc(F)cc2)c2ccc(F)cc2)CC1` the Potency was “inactive”.
